Source: PubChem
An excerpt weighted towards active compounds, which were near 5.8% of everything screened.
KB-V1 cytotox – qHTS assay for MDR1-selective chemotherapeutics: Primary screen using the drug-selected MDR subline cells KB-V1. KB-V1 MDR cells viability, CellTiter-Glo, 72 h. Potency, µM (series often up to 46.1 µM), usual class: cytotoxic. 3.4% of 400,000 active; further: nearly all actives have a fitted effect of over 60% in size
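Readout: CellTiter-Glo luminescence, 10 min after addition. Cells: KB-V1 MDR subline, 72 h at 37 degrees C with compound. Analysis: corrected, normalized data fitted to concentration-effect curves.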
ALOX12 inh – Primary qHTS assay for inhibitors of human arachidonate 12S-lipoxygenase (ALOX12): Round 2; Polyunsaturated fatty acid lipoxygenase ALOX12 (Homo sapiens), P18054; purified 12hLO, xylenol orange hydroperoxide absorbance; Potency, µM (titrated, usually from 108 µM), usual class: inhibitors; 1.1% of 580,000 active
Target sequence (P18054 whole entry, looked up): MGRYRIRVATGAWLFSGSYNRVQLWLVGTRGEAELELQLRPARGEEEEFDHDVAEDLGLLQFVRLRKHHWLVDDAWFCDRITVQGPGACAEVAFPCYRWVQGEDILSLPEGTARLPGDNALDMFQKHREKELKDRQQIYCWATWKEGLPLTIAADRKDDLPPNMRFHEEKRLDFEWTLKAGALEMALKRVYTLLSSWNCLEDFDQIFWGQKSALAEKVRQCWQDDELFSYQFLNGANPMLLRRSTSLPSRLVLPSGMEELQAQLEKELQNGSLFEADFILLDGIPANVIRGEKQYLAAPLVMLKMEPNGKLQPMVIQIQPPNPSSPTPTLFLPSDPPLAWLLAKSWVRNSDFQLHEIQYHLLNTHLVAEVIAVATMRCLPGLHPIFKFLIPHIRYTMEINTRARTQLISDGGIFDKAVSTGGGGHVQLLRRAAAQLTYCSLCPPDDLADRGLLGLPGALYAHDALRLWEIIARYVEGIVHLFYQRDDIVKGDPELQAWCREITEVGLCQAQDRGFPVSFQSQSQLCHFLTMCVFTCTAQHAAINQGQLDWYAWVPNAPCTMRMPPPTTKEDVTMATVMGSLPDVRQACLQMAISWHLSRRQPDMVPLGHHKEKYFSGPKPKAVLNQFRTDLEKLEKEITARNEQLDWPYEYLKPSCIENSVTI
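Purified human 12hLO at 150 nM in 25 mM Hepes, 0.01% Triton X-100, pH 7.0, preincubated 15 min at room temperature with compound. Reaction started with 40 uM arachidonic acid, 30 min at room temperature. Hydroperoxide measured by Fe-xylenol orange, 573/405 nm absorbance ratio.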
KB-3-1 cytotox – qHTS assay for MDR1-selective chemotherapeutics: Primary screen using the parental adenocarcinoma cell KB-3-1 | AID 1347075, 2019 | KB-3-1 viability, CellTiter-Glo ATP luminescence, 72 h | 1.4% of 400,000 active | Potency, µM (series often up to 46.1 µM), actives largely listed as cytotoxic; further: nearly all actives have a fitted effect of over 60% in size
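Cytotoxicity measured as CellTiter-Glo luminescence after 72 h at 37 C. Compound titrations were pinned onto drug-naive KB-3-1 parental adenocarcinoma cells grown in DMEM with 10% FBS, and normalized data fitted to concentration-response curves.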
PINK1 expr mod – A Quantitative High throughput Screen to Identify Chemical Modulators of PINK1 Expression; PINK1 immunofluorescence, high-content cytometry, 24 h; Potency, µM (highest dose often 76.6 µM), hits mostly activators; 0.2% of 410,000 active; active means well fitted activation curve with a large enough effect; inconclusive means small, poorly fitted or top-dose-only effect; cell line not stated here; further: nearly all actives have a fitted effect of over 65% in size
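Cells are seeded, rested 12 hours, then given compound at five concentrations or DMSO for 24 hours. After fixation, blocking and antibody staining, PINK1 amount and mitochondrial localization are scored; CCCP serves as control.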
MCF10A rerep – A quantitative high throughput screen for small molecules that induce DNA re-replication in MCF 10a normal breast cells | MCF 10A DNA re-replication, Hoechst nuclear intensity, 48 h | Potency, µM (series often up to 46.1 µM), usual class: activators | 2.9% of 350,000 active; further: nearly all actives have a fitted effect of over 50% in size
SW480 rerep – A quantitative high throughput screen for small molecules that induce DNA re-replication in SW480 colon adenocarcinoma cells. SW480 DNA re-replication, Hoechst DNA content imaging, 48 h. Potency, µM (doses to about 46.1 µM), hits mostly activators. 1.8% of 340,000 active; further: nearly all actives have a fitted effect of over 55% in size
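First, 250 cells per well were seeded. Next, compound or vehicle (23 nL) was pinned in, plates sat 48 hr at 37 C. Finally Hoechst was added for 40 min before fluorescence scanning.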
Numbers stand for hits; – = inactive; ? = inconclusive; · = no result given; ! = not active in a repeat; [ ] = dose if it differs, or a comment. Unless noted, the call rests on the fitted dose curve; in most records, active means well fitted curve in the direction sought with a large enough effect; inconclusive means small, poorly fitted or top-dose-only effect, or another doubt; inactive means no such curve, though single readings can be large; an effect the other way counts as inactive or inconclusive.

SMILES | KB-V1 cytotox | ALOX12 inh | KB-3-1 cytotox | PINK1 expr mod | MCF10A rerep | SW480 rerep
O=C(O)CN1C(=O)c2cccc3c(Br)ccc1c23 | – | ? | – | – | – | –
CCCNc1c(NC(=O)Nc2cccc(OC)c2)c(=O)oc2ccccc12 | · | – | · | · | · | ·
CCCc1cc(NCCCN2CCOCC2)n2c(nc3ccccc32)c1C#N | – | – | – | – | 20.6µM | –[9.22 µM]
COc1cccc(C2=NOC(C(=O)NCc3ccco3)C2)c1 (centres undefined) | 21µM | – | 23µM | – | 4.1µM | ?
CCOc1ccccc1-c1nc(-c2cc3ccc(C)cc3[nH]c2=O)no1 | ? | – | – | – | ? | –
CCc1ccc(NC(=S)N2CCC(NC(=O)c3ccccc3)CC2)cc1 | – | – | – | – | 18µM | –
CCC(=O)N1CCN(c2ccc(NC(=O)c3ccc([N+](=O)[O-])o3)cc2Cl)CC1 | – | ? | ? | – | ? | –
O=C(O)CSc1nnc(-c2cccnc2)n1Cc1ccccc1 | – | – | – | – | – | –
Cn1nc(C(=O)NC(c2ccccc2)c2cccs2)c2ccccc2c1=O (centres undefined) | · | – | · | · | · | ·
CC/C=C/C(=O)OCc1ccc(C(N)=O)cc1 | · | – | · | · | · | ·
COc1cccc(NC(=O)N[C@H]2[C@H](O)[C@@H](N3CCN(c4ccccc4)CC3)[C@@H]3OC[C@H]2O3)c1 | · | – | · | · | · | ·
CCCn1c(O)c(N=NC(=O)c2ccco2)c2ccccc21 | 2.6µM | – | ? | – | – | –
Oc1ccccc1C1=NN(c2ccccc2)C(c2ccc(F)cc2)C1 (centres undefined) | – | – | – | – | ? | ?
O=C(NCc1ccccc1)c1ccco1 | – | – | – | – | – | –
CCN(N=O)c1ccc(/C=C/c2ccnc3ccccc23)cc1 | ? | · | ? | – | · | ·
CC1(C)Cc2ccccc2C(CSc2nc3c(c(C(F)(F)F)n2)CC(C(C)(C)C)CC3)=N1 (centres undefined) | · | – | · | · | · | ·
COc1ccc(C2=NN(CN3C(=O)C(=O)c4ccccc43)C(c3ccc(OC)cc3)C2)cc1 (centres undefined) | – | ? | – | – | – | 5.8µM
COc1ccc(Cn2c(SCc3ccc(C)cc3)nc3cc(OC)c(OC)cc3c2=N)cc1Cl | ? | – | ? | – | 4.1µM | ?
COc1cccc(C(c2c(N)[nH]c(=S)[nH]c2=O)c2c(N)[nH]c(=S)[nH]c2=O)c1 | – | ? | – | – | – | 5.17µM
CCOc1ccc(NC(=O)CC2C(=O)N(C)C(=S)N2Cc2ccco2)cc1 (centres undefined) | – | – | – | – | – | –
COc1ccc(CCNc2cc(-c3ccccc3)nc3ncnn23)cc1 | 2.6µM | – | ? | – | – | –
CCNC(=S)N/N=C/c1cc(C)ccc1C | – | 39.8µM | – | – | – | –
COc1ccccc1C(=O)Nc1ccc(N2CCN(C(C)=O)CC2)cc1 | – | – | – | – | – | –
CC(NC(=O)c1ccccc1NC(=O)CN1CCN(c2ccccc2O)CC1)c1ccccc1 (centres undefined) | ? | – | – | – | – | –
COc1ccc(-c2nc(-c3ccccc3)nc3c2CN([S+](=O)([O-])c2cccs2)CC3)cc1 | · | – | · | · | · | ·
SMILES | KB-V1 cytotox | ALOX12 inh | KB-3-1 cytotox | PINK1 expr mod | MCF10A rerep | SW480 rerep
N#Cc1ccc(/C=N/Nc2ccccc2Cl)cc1 | · | 10µM | · | · | · | ·
Cc1c(C(=O)N2CCC(C)CC2)sc2ncnc(N3CCN(c4ccccc4)CC3)c12 | 4.6µM | – | – | – | – | –
COc1ccc(-c2cc(C(F)(F)F)nc(NCc3cccs3)n2)cc1 | – | – | – | ? | – | –
COc1ccc(-c2ocnc2C(=O)Nc2cccc(Cl)c2)cc1OC | · | – | · | · | · | ·
CCOC(=O)/C(C#N)=N/Nc1ccc(S(=O)(=O)N2CCc3ccccc32)cc1 | – | ? | ? | 16µM | ? | –
Cc1nc2c(-c3ccc(F)cc3)c(C)nn2c(C)c1CCC(=O)N1CCN(c2ccccc2)CC1 | – | – | – | – | – | –
CCOc1ccc2ncc(S(=O)(=O)c3ccc(C)cc3)c(N3CCC4(CC3)OCCO4)c2c1 | 4.1µM | – | ? | – | ? | ?
Cc1ccccc1OCC(=O)NNC(=S)NC(=O)c1ccco1 | – | – | ? | – | 14.1µM | ?
CCn1c(CNC(=O)COc2ccc(C(C)C)cc2)nnc1SCC(=O)Nc1cc(F)ccc1C | ? | 22µM | – | – | ? | –
Nc1nonc1C(=O)NCCNS(=O)(=O)c1ccc(Br)cc1 | – | – | – | · | 18µM | –
Cc1ccc(Cn2cnc3ccccc32)cc1C | 21µM | – | 8.2µM | – | – | –
CN(C)c1ccc(/C=C/c2ccnc3ccccc23)cc1 | ? | · | 12µM | – | · | ·
COc1ccc(N(C(=O)c2cnccn2)C(C(=O)NC2CCCCC2)c2ccc(Cl)cc2)cc1 (centres undefined) | – | – | – | – | – | –
O=S(=O)(c1ccc(Br)cc1)N1CCN(Cc2ccco2)CC1 | ? | – | – | – | – | –
Cc1cc(=O)c(C(=O)Nc2nnc(C(C)C)s2)nn1-c1ccc(Cl)cc1 | · | – | · | · | · | ·
O=c1c2ccccc2c(-c2cccc(C(F)(F)F)c2)nn1-c1ccccc1 | – | – | ? | – | ? | –
CCOc1ccc(NC(=O)CN(C)C(=O)c2cn(-c3ccc(C)cc3)nc2-c2cccc(OC)c2)cc1OCC | 5.8µM | – | – | – | ? | –
